PubChem BioAssay (NCATS)
Results filed as inconclusive are left out. Unmarked numbers belong to inactive results. Calls follow the shape of the dose curve; as a rule, active = well fitted curve in the direction sought with a large enough effect; inconclusive = small, poorly fitted or top-dose-only effect, or another doubt; inactive = no such curve, though single readings can be large or run the other way.

Assay: qHTS Assay for Identifying Gametocytocidal Compounds (AID 743244);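 also: actives lower the fluorescent signal which means gametocytes are killed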
Conditions: P. falciparum 3D7 stage III-V gametocytes, alamarBlue, 72 h; max response: hits give low values
In short: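 A resazurin-based viability read-out was applied to mature P. falciparum gametocytes: 72 h compound treatment, then 24 h dye incubation, with falling fluorescence signalling gametocytocidal effect.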
% is scaled to controls: 0 for no effect and ±100 for the full control effect.

Structure (SMILES)	max response [%]
CC(C)NC[C@@H](O)COc1ccc(CC(N)=O)cc1	23.6
CCCCCCCCCCCCCCCCN	6.4
CC(=O)Oc1cccc(O)c1	2.07
OCc1ccc(Cl)cc1Cl	-2.07
C[N+]1(C)CCCC(OC(=O)C(O)(c2ccccc2)c2ccccc2)C1 (stereo not drawn)	8.34
CC(N)CCCC(C)(C)O (stereo not drawn)	-9.78
CN/C(=C\[N+](=O)[O-])NCCSCc1csc(CN(C)C)n1	18.9
NNc1nnc(NN)c2ccccc12	5.69
Cc1ccc(S(=O)(=O)NC(=O)NC2CCCCC2)cc1	0.0407
Cc1cc(NC(=O)C2=C(O)c3ccccc3S(=O)(=O)N2C)no1	-9.54
CC(=O)N[C@@H](Cc1ccc(O)cc1)C(=O)O	-6.61
Nc1ncnc2c1ncn2[C@@H]1O[C@H](COP(=O)(O)O)[C@@H](O)[C@H]1O	-1.97
CN[C@@H]1[C@H](O)[C@H](NC)[C@H]2O[C@@]3(O)C(=O)C[C@@H](C)O[C@H]3O[C@@H]2[C@H]1O	2.93
Cc1onc(-c2ccccc2)c1-c1ccc(S(N)(=O)=O)cc1	7.78
C/C=C1\[C@H]2C=C(C)C[C@]1(N)c1ccc(=O)[nH]c1C2	2.62
COc1ccc(Cc2cnc(N)nc2N)cc1OC	1.42
CCCCCC(C)N (stereo not drawn)	7.89
O=C1CC[C@@H](C(=O)O)N1	-5.19
CN1C(C)(C)CCCC1(C)C	-1.65

Structure (SMILES)	max response [%]
Cc1c(Cn2ccnc2)c2ccccc2n1CCC(=O)O	-9.07
COc1ccccc1OC(=O)Oc1ccccc1OC	1.99
CC(=O)[C@@]1(O)CC[C@H]2[C@@H]3C[C@H](C)C4=CC(=O)C=C[C@]4(C)[C@@]3(F)[C@@H](O)C[C@@]21C	-2.09
C[C@@H](c1ncncc1F)C(O)(Cn1cncn1)c1ccc(F)cc1F (stereo partly drawn)	4.12
CC(=O)N1C[C@H](O)C[C@H]1C(=O)O	11.8
CCc1cccc(CC)c1NC(=O)CN(CC(=O)O)CC(=O)O	12.1
O=C(O)c1cc(=O)c2ccccc2o1	42.7
O=C(O)CCC(=O)O	4.69
NC(=O)NC1NC(=O)NC1=O (stereo not drawn)	-4.09
CC(C)(C)NCC(O)COc1cccc2c1CCC(=O)N2 (stereo not drawn)	15.2
O=S1(=O)OC(c2ccc(O)cc2)(c2ccc(O)cc2)c2ccccc21	21.8
CC[N+](C)(CC)CCOC(=O)C1c2ccccc2Oc2ccccc21	7.42
Cc1cc(-n2nc3ccc(Cl)cc3n2)c(O)c(C(C)(C)C)c1	-8.61
O=C(O)Cc1ccc(CCNS(=O)(=O)c2ccc(Cl)cc2)cc1	23.5
Cc1ccccc1N=Nc1ccc(N=Nc2c(O)ccc3ccccc23)c(C)c1	7.02
NCC1CCC(C(=O)Oc2ccc(CCC(=O)O)cc2)CC1 (stereo not drawn)	9.03
O=c1[nH]c(=O)n([C@H]2C[C@H](O)[C@@H](CO)O2)cc1I	3.28
O=C(O)Cn1c(C(=O)Nc2nc(-c3ccccc3Cl)cs2)cc2ccccc21	1.71
CCCNC(C)(C)COC(=O)c1ccccc1	5.84
